This is one part of a sample in which hits are shown more often than they occur.
Pf Dd2 inh = Plasmodium falciparum Dd2 growth inhibition | P. falciparum Dd2 growth, SYBR Green, 72 h | Potency, µM (doses to about 28.9 µM), most hits filed as inhibitors | 120,000 compounds, 4.3% hits | AID 1347417; active = well fitted inhibition curve with a large enough effect; note: nearly all actives have a fitted effect of over 65% in size
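Readout: SYBR Green fluorescence, 485 nm excitation, 535 nm emission, after ~16 h lysis at 37C. Before that, Dd2-infected red cells (2.5% hematocrit) grew 72 h with compound, 29 uM top final concentration.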
Numbers stand for hits; n = inactive; [ ] = another dose, or the depositor's remark.

SMILES	Pf Dd2 inh
CCOC(=O)C1(C/C=C/c2ccccc2)CCCNC1 (stereo not drawn)	4µM
COc1cc2c(cc1OC)C(CNC(=O)Nc1ccc(C)cc1)N(C(=O)NC(C)C)CC2 (stereo not drawn)	n
CCOc1cccn2c(=O)c(-c3cc(C)n(-c4ccccc4C)n3)c(C)nc12	n
COc1ccc(NC(=O)Cc2ccc(N(Cc3ccc(C)cc3)C(=O)c3ccco3)cc2)cc1	4.5µM
CCS(=O)(=O)N1CCCC(Cc2ncc(C)n2Cc2ccc(F)cc2)C1 (stereo not drawn)	1.78µM
Cc1ccc2c(c1)Cc1c(nc(-c3ccc(Cl)cc3)nc1SCC(=O)N1CCCCC1)O2	n
Cc1ccn2c(=O)c(C(=O)NCc3ccccc3Cl)c(O)nc2c1	n
CCOc1ccc(Cn2nnc(C(=O)Nc3ccc(Cl)cc3)c2N)cc1	n
COc1ccccc1-c1noc(-c2nc(-c3ccncc3)no2)n1	n
CCC(=O)N1CCC2(CC1)CC(N(Cc1ccccc1)C1CC1)CCO2 (stereo not drawn)	n
COc1ccc(NC(=O)C2=C(C)Nc3nc(SCc4ccc(Cl)cc4)nn3C2c2cccc(OC)c2OC)cc1 (stereo not drawn)	n
COc1cccc(CCC(=O)N2C[C@@H]3CC[C@H](C2)N(CC2CCC2)C3=O)c1	n
CCOC(=O)C1CCCN(S(=O)(=O)c2csc(C(N)=O)c2)C1 (stereo not drawn)	n
Cc1cccc(C(=O)N2CCCCCCNC(=O)[C@@H]3CCCC[C@@H]32)c1	n
Cc1onc(-c2cnn(C)c2NCc2ccc(C#N)cc2)c1C(=O)N(C)c1ccccc1	n
COCCN1C(=O)c2ccccc2C(C(=O)NC(C)C)C12CCCCC2 (stereo not drawn)	n
Cc1sc2c(c1C)c(=O)n(Cc1ccccc1)c(=O)n2CC(=O)N(C)c1ccccc1	n
O=C(CC1CCCCN(Cc2ccccc2)C1=O)N1CCN(c2ccc(F)cc2)CC1 (stereo not drawn)	11µM
Cn1c(CN2CCOC[C@H]2c2ncc(-c3ccc(Cl)cc3)[nH]2)nc2ccccc21	10µM
Cc1ccc2c(=O)cc(C(=O)Nc3nnc(C)s3)oc2c1	n
CCOc1ccc(NC(=O)c2c(NC(=O)c3ccccc3F)sc3c2CCC3)cc1	n
COc1ccccc1-c1noc(-c2ccc(N(C)Cc3ccccc3)c([N+](=O)[O-])c2)n1	n
O=C1c2c(nc(CNc3ccc(OC(F)(F)F)cc3)n2Cc2ccccc2)NCCN1CCN1CCOCC1	5µM
CCCN(CCC)CCNC(=O)c1cc2c(-c3ccccc3F)nn(C)c2s1	4µM
O=C(NCCc1ccc(Cl)cc1)C1CN(c2ccccc2)C(=O)N1 (stereo not drawn)	n
SMILES	Pf Dd2 inh
O=C(Nc1cccc(C(F)(F)F)c1)c1cc(-c2ccc3c(c2)OCCO3)on1	n
O=C([C@@H]1C[C@H](F)CN1C(=O)c1ccccc1F)N1CCCCC1	n
COC(=O)CNC(=O)N1CCc2c(nc3cc(-c4ccccc4Cl)[nH]n3c2=O)C1	n
CCCCN1C(=O)[C@@H]2C[C@@H](O)CN2C2(CN(C(C)C)C2)C1=O	n
O=C1NCc2ccccc2CC12CCCN(Cc1ccc(F)cc1F)C2 (stereo not drawn)	n
C[S+](=O)([O-])N1CCC(c2nnc3n2C(C(=O)NCc2ccc(F)cc2)CC3)CC1 (stereo not drawn)	n
CCc1ccc2c(c1)c(=O)c(C(=O)c1ccc(C)cc1)cn2CC(=O)Nc1ccccc1C	n
CCn1ccc2sc(C)c(C(=O)N3CCCCC3)c2c1=O	n
CC(=O)N1CC2(CCN(Cc3ccccn3)C2)Cc2ccccc21 (stereo not drawn)	n
Cc1cccc(-c2noc([C@@H]3Cc4nc[nH]c4CN3C(=O)c3ccc(F)cc3)n2)c1	n
CCOC(=O)c1ccccc1NC(=O)Cn1c(=O)n(-c2ccc(CC)cc2)c(=O)c2c(C)c(C(=O)N(C)C)sc21	n
COc1ccccc1CN1CCCn2nc(C)c(-c3cccnc3N3CCOCC3)c21	n
CCOc1ccc(-c2cc3c(=O)n(CCNC(=O)Cc4cccs4)ccn3n2)cc1	n
COc1ccc(-n2nc3c(N4CCCC(C(=O)NCCc5ccc(C)cc5)C4)nnc(C)c3c2C)cc1 (stereo not drawn)	8.9µM
O=C(Cn1nc2n(c1=O)CCCC2)Nc1ccccc1	n
O=C(NCC12CC3CC(CC(C3)C1)C2)c1cc2nc(-c3ccc(Cl)cc3)cc(C(F)(F)F)n2n1	n
CCN(CC)Cc1ccc2c(c1)CNCCO2	n
COc1ccccc1N1CCN(C(=O)Cn2ccn3nc4c(c3c2=O)CCCCC4)CC1	n
CCCc1cc(C(=O)N2CCC3(CC2)CN(C(C)CCC)C(=O)O3)n[nH]1 (stereo not drawn)	n
CC(C)(C)NC(=O)N1CCCCCCNC(=O)[C@@H]2C[C@@H](C(=O)N3CCc4ccccc4C3)C[C@@H]21	4.5µM
Cc1nc(-c2cccc(NC(=O)N[C@H](C)c3onc(-c4ccc(F)cc4)c3C(=O)O)c2)no1	n
Clc1ccc(CNC[C@H]2Cn3c(-c4ccccc4)cnc3CO2)cc1	n
COc1cc(Nc2ncc3c(n2)CCN(Cc2ccc(OC(C)C)c(OC)c2)C3)cc(OC)c1	n
CCOC(=O)c1cnc2c(ccc3ccccc32)c1Nc1cccc(OC)c1	n
Fc1ccc(F)c(CN2CCC(Oc3ccccc3-c3nc(C4CCOCC4)no3)C2)c1 (stereo not drawn)	4.5µM
SMILES	Pf Dd2 inh
Cc1ccc(-c2cn3c(n2)N(C(=O)Cn2ccnc2C)CCC3)cc1	10µM
O=C1NC(=NC2CCCCC2)C2(CCN([S+](=O)([O-])c3ccccc3)C2)N1c1cc(F)cc(F)c1 (stereo not drawn)	n
COc1ccc(CN2CCC3(CC2)CC(O)CCO3)cc1OC (stereo not drawn)	n
CCOC(=O)c1cnc2c(C)c(Cl)ccc2c1NCCc1ccc(OC)c(OC)c1	n
O=C(c1ccc(N2CCCC(O)C2)nc1)N1CCC(CCc2ccccc2)CC1 (stereo not drawn)	n
Cc1ccccc1NC(=O)N1CCC(CCNC(=O)c2ccsc2)CC1	n
O=C(NCCc1ccccc1)N1[C@H]2CC[C@@H]1c1cncnc1C2	n
CC1=C(C(=O)Nc2ccc(C)cc2C)C(c2cccs2)n2nc(SCc3cccc(C)c3)nc2N1 (stereo not drawn)	n
COc1ccccc1CCN1CCCC(CN(C)C(=O)Nc2ccccc2)C1 (stereo not drawn)	2.2µM
COC1CN(C2CCN(C(=O)C(C)C)CC2)C12CCOCC2 (stereo not drawn)	n
Cc1ccc(C#N)c(N2CCN(C3CCCC3)C(CCO)C2)n1 (stereo not drawn)	n
COCCOc1ccc2c(n1)CCN(C(=O)Cc1cccc(OC)c1)C2	n
COc1ccc(N2CCN(C(CNC(=O)CC(C)C)c3ccc4c(c3)OCO4)CC2)cc1 (stereo not drawn)	5.62µM
Cn1nnnc1C1CCCN(C(=O)CC2CCCC2)C1 (stereo not drawn)	n
CCCCn1cc2c(c1-c1ccc(Br)cc1)c(=O)n(C)c(=O)n2C	n
CCOc1ccc(N2CC(c3nc4ccccc4n3CCCCOc3ccc(OC)cc3)CC2=O)cc1 (stereo not drawn)	13µM
COC(=O)c1cc(NC(=O)c2ccc3c(c2)N(Cc2cccc(Cl)c2)C(=O)c2ccccc2S3=O)cc(C(=O)OC)c1 (stereo not drawn)	3.2µM
COCCCNS(=O)(=O)c1cc(-c2onc(C)c2C)ccc1OC	n
CC1=C[C@@H](CNC(=O)CC(C)(C)CC(=O)O)[C@H](C(C)C)C[C@H]1Cc1nc2ccncc2[nH]1	n
CC(C)c1ccc(CNc2n[nH]c(-c3ccco3)n2)cc1	n
CCOC(=O)c1ccc(NC(=O)CC2Nc3ccccc3NC2=O)cc1 (stereo not drawn)	13µM
